High-throughput results (PubChem)
Hits are enriched below; roughly 3.3% of the tested compounds scored in any of these assays.
Tb PYK inh – qHTS of Trypanosoma Brucei Inhibitors | AID 624173, 2012 | TbPYK enzyme, Kinase-Glo Plus ATP luminescence, 45 min | 410,000 compounds, 0.12% hits | Potency, µM (doses to about 76.8 µM), for the others: at the highest dose activity, negative = inhibition, most hits filed as inhibitors; note: % is set by controls: 0 for no effect and ±100 for the full control effect; nearly all actives have a fitted effect of over 50% in size
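Quantitative HTS: titrated library compounds versus trypanosomal pyruvate kinase in TEA buffer (pH 7.2) containing KCl, MgCl2, BSA and Tween-20. Reactions were initiated with ADP, 130 uM final. Kinase-Glo Plus luminescence was read after 45 min at RT.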
RE007 growth inh – qHTS Assay for Inhibitors of the HIV-1 protein Vpr | AID 651644, 2012 | 360,000 compounds, 0.21% hits | S. pombe RE007 Vpr strain, BacTiter-Glo ATP luminescence, 24 h | Potency, µM (titrated, usually from 92.2 µM), inactives show at the top dose activity change, negative = less growth, most hits filed as inhibitors; active = well fitted falling curve with a large enough effect; inconclusive = small, poorly fitted or top-dose-only effect; inactive = no such curve, though single readings can be large or run the other way; note: % is set by controls: 0 for no effect and ±100 for the full control effect; nearly all actives have a fitted effect of over 50% in size
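Fission yeast RE007 carrying one integrated HIV-1 vpr copy, seeded at OD 0.01 in PMG+AL medium with 23 nL pinned compound. Grown 24 h at 30 degrees; viability read by BacTiter-Glo luminescence after 5 min.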
AmpC inh detg – qHTS Inhibitors of AmpC Beta-Lactamase (assay with detergent). P00811. AmpC hydrolysis of nitrocefin, absorbance 480 nm, 0.01% Triton. Potency, µM (doses to about 114 µM), for inactives: at the highest dose activity change, negative = inhibition, hits mostly inhibitors. 370,000 compounds, 0.041% hits;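 note: 0% = no-compound wells and -100% = no-enzyme wells; nearly all actives have a fitted effect of over 25% in size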
Target sequence (P00811 whole entry, looked up): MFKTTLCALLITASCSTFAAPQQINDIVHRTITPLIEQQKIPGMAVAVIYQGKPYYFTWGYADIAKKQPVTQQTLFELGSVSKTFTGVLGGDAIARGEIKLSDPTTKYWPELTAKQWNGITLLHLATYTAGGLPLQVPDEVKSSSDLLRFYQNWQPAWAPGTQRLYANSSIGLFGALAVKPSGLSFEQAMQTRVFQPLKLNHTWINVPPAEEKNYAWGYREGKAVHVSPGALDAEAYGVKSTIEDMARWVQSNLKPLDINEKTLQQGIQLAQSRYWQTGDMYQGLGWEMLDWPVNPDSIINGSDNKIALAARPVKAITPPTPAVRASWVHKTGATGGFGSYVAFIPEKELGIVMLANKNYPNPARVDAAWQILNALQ
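AmpC (5.3 nM in the dispensed reagent) in 20 mM phosphate pH 7.0 with 0.01% (detergent screen) or 0.0001% Triton X-100 was preincubated with compounds for 15 min at room temperature. Nitrocefin was then added from an 800 uM solution, and hydrolysis was followed at 480 nm.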
SARS PLP yeast – qHTS of Yeast-based Assay for SARS-CoV PLP; S. cerevisiae expressing SARS-CoV PLpro, growth rescue; Potency, µM (doses to about 32.9 µM), inactives show at the top dose activity, positive = growth rescue, most hits filed as activators; 330,000 compounds, 0.19% hits; AID 485353, 2010; calls by dose curve; note: 0% is about no effect; nearly all actives have a fitted effect of over 55% in size
Sm TGR inh – qHTS Assay for the Inhibitors of Schistosoma Mansoni Peroxiredoxins; Schistosoma mansoni thioredoxin glutathione reductase (TGR), Q962Y6; purified TGR, DTNB reduction, TNB absorbance 405 nm; Potency, µM (highest dose often 114 µM), for the others: top-dose activity change, negative = inhibition, most hits filed as inhibitors; 360,000 compounds, 3% hits; AID 485364, 2010; note: % is set by controls: 0 for no effect and ±100 for the full control effect; nearly all actives have a fitted effect of over 60% in size
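TGR 20 nM + NADPH 100 uM (dispensed conc.), cpd preinc 15 min RT; start with NADPH (500 uM addition) then DTNB (15 mM addition). Kinetic TNB absorbance, 405 nm filter. Four-parameter Hill fit across titration.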
AmpC inh no detg – qHTS Inhibitors of AmpC Beta-Lactamase (assay without detergent); P00811; AmpC nitrocefin hydrolysis, absorbance 480 nm, 0.0001% Triton; Potency, µM (doses to about 57.1 µM), without a hit: top-dose activity change, negative = inhibition, hits mostly inhibitors; 330,000 compounds, 0.52% hits;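 note: plate controls were no compound for no effect and no enzyme for full effect; nearly all actives have a fitted effect of over 20% in size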
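AmpC (5.3 nM in the dispensed reagent) in 20 mM phosphate pH 7.0 with 0.01% (detergent screen) or 0.0001% Triton X-100 was preincubated with compounds for 15 min at room temperature. Nitrocefin was then added from an 800 uM solution, and hydrolysis was followed at 480 nm.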
* = called active by the depositor; ? = inconclusive; . = no result shown; ! = a repeat was not active; [ ] = remark or other dose. Unless noted, calls come from the whole dose curve; as a rule, active = well fitted curve in the direction sought with a large enough effect; inconclusive = small, poorly fitted or top-dose-only effect, or another doubt; inactive = no such curve, though single readings can be large; an effect the other way counts as inactive or inconclusive. Potency is the fitted concentration of half-maximal effect.

SMILES | Tb PYK inh | RE007 growth inh | AmpC inh detg | SARS PLP yeast | Sm TGR inh | AmpC inh no detg
COc1ccc(N(CC(=O)NCc2ccccc2Cl)S(=O)(=O)c2c(C)nn(C)c2C)cc1 | 1% | . | -3% | . | 0% | .
Cc1sc(NC(=O)/C=C/c2ccco2)c(C(=O)O)c1C | 3% | -30% | 3% | -2% | 40µM* | -20%
O=C(/C=C/c1ccc(-c2cccc([N+](=O)[O-])c2)o1)N1CCOCC1 | -12% | 2% | 3% | -1% | 40µM* | 31%
COCCn1c(-c2ccc(-c3ccc([N+](=O)[O-])cc3Br)o2)nc2c1c(=O)[nH]c(=O)n2CC(C)C | -18% | 1% | -1% | 1% | 45µM* | -43%[11.4 µM]
COc1ccc(-c2cnnn2-c2ccc(NC(=O)c3c(F)cccc3F)cc2)cc1 | 1% | . | -9% | . | -8% | .
C=CCn1c(SCC(=O)N2CCCC2)nc2scc(-c3cccs3)c2c1=O | -1% | -6% | 1% | -11% | 4% | 18%
CC1CCN(S(=O)(=O)c2ccc(NC(=O)C3CSC4(C)CCC(=O)N34)cc2)CC1 (stereo not given) | 2% | -8% | ? | -4% | -6% | 14µM*
CCn1nc(C)cc1C(=O)Sc1ccc(C)cc1 | 1% | -10% | 2% | -6% | 18µM* | -2%
COc1ccc(-c2n[nH]c3c2cnc2cc(OC)c(OC)cc23)cc1 | 3% | . | 9% | . | 7% | .
COc1cc(NC(=O)N2CCC(CN3CCOCC3)CC2)cc(OC)c1OC | 2% | . | 14% | . | 4% | .
COc1ccccc1CNC(=O)CSc1nc(=O)[nH]c2c1CCC2 | 2% | . | 3% | . | 10% | .
COC(=O)C1C(c2ccc(OC)c(OC)c2)NC(c2ccc(OC)c(OC)c2)C(C(=O)OC)S1(=O)=O (stereo not given) | -8% | -3% | 7% | 8% | 20µM* | 61%
COC(=O)c1ccc(-n2c(C)cc(C(=O)COC(=O)C3=COCCO3)c2C)cc1 | -4% | 13% | . | -3% | . | -7%
CC(=O)Nc1ccc(-n2c(CCC(=O)O)ccc2-c2ccc(C)cc2)cc1 | -8% | . | -5% | . | 14µM* | .
S=c1nc[nH]c2nc[nH]c12 | -11% | 8%[18.4 µM] | ? | -3% | 16µM*! | -13%
CN(C)C(CNC(=O)NC1CCCCC1)c1cccnc1 (stereo not given) | -2% | 4% | -13% | 4% | 40µM* | -4%
O=[N+]([O-])c1ccccc1NCc1c(O)ccc2ccccc12 | 0% | . | -8% | 0% | 1.8µM* | -46%
Cc1cccc(NC(=O)c2nc(S(C)(=O)=O)ncc2Cl)c1 | 3% | . | 2% | . | 4.5µM* | .
Cc1cccc(C)c1NC(=O)CCS(=O)(=O)c1cccc2nonc12 | 7% | 3% | -4% | 2% | -1% | -2%
O=C1CNC(=S)N1CCCn1ccnc1 | -9% | -3% | -3% | 0% | 9% | -30%
CCSc1ccc2nnc(-c3ccc(F)cc3)n2n1 | -19% | 15% | 3% | -9% | 2% | 0.4µM*
OCCN1CCN(Cc2nc(-c3cccc(Cl)c3)no2)CC1 | 7% | 0% | 6% | 0% | -11% | 3%
CCOC(=O)c1ccc2c(c1)C1C=CCC1C(C(=O)OCC)N2 (stereo not given) | ? | 1% | ? | 0% | 32µM* | -8%
CCCOc1ccc(CCc2n[nH]c(=S)n2Cc2ccccc2)cc1 | ? | 22% | -9% | 20% | 3% | -36%
CCN1C(=O)[C@@H]2[C@@H](c3ccc(-c4ccc(F)cc4)c(OC)c3)N3CCCC[C@@]3(C(=O)OC)[C@@H]2C1=O | -5% | 7% | -2% | -8% | 28µM* | 67%
SMILES | Tb PYK inh | RE007 growth inh | AmpC inh detg | SARS PLP yeast | Sm TGR inh | AmpC inh no detg
Cc1cc(O)cc2c1C(=O)/C(=C/c1ccco1)O2 | -15% | -25% | 10% | -10% | 32µM* | -44%
COc1cccc(NC(=O)c2ccc(CNS(=O)(=O)c3ccc4c(c3)C(C)(C)C(=O)N4C)cc2)c1 | 3% | . | 0% | . | 1% | .
COc1cccc(Cn2c(=O)n(-c3cccc(Cl)c3)c(=O)c3c4c(sc32)CN(C(C)=O)CC4)c1 | 6% | . | 21% | . | 18% | .
OC1(Cc2ccccc2)CCNCC1 | 2% | -2% | 5% | -1% | 45µM*! | -22%
CCOC(=O)c1[nH]c2ccccc2c1NC(=O)c1ccc(C)c(C)c1 | 0% | . | 5% | . | 13% | .
Oc1ccc(-c2c(C3=CCCCC3)sc3ccccc23)cc1 | -4% | -20% | ? | -29% | 79µM* | -37%
CC(=O)c1ccc(NC(=O)Nc2nnc(N3CCCC(C)C3)s2)cc1 (stereo not given) | -9% | . | -2% | . | -3% | .
COc1ccc(Cl)cc1NC(=O)C(C)OC(=O)c1ccc(NS(=O)(=O)c2ccc3[nH]c(=O)[nH]c3c2)cc1 (stereo not given) | -12% | -12% | -9% | 6% | 0% | 3.5µM*
O=C(CCSc1nc(-c2ccco2)cc(C(F)(F)F)n1)NCc1cccs1 | -7% | 11% | -1% | -9% | -1% | -5%
CC(=O)C(Cl)C(=O)Nc1ccccc1 (stereo not given) | ? | 9% | 0% | -10% | -4% | -30%
O=C(CN1C(=O)NC2(CCCC2)C1=O)Oc1ccc2ccc(=O)oc2c1 | -4% | -14% | -14% | -1% | 56µM* | -20%
O=c1[nH]c(CCl)nc2cc(-c3ccc(F)cc3)sc12 | -18% | -3% | -4% | -2% | 11µM* | -23%
NC(N)=NS(=O)(=O)c1ccc(NC(=S)NC(=O)c2ccncc2)cc1 | 1% | 3% | -1% | -3% | 20µM* | -11%
Cc1nn(Cc2noc(C(=O)NCc3cccc(F)c3)n2)c(C)c1Br | -2% | . | -2% | . | 6% | .
COc1ccc(CNC(=O)c2ccc(CNS(=O)(=O)c3ccc(F)cc3)cc2)cc1 | 3% | . | 6% | . | 26% | .
